Experiments:
Assay in all cases: DAPPL (digital affinity profiling via proximity ligation, sequencing); 10 mM Tris-HCl pH 7.5, 50 mM NaCl, 1 mM DTT, 4% glycerol, room temperature, 30 min; GST-TFs on glutathione beads, 16-mer random dsDNA library, 0.1% formaldehyde crosslink after washing; high values mean tight binding
FLI1 = molecular target: T1, FLI1 (Homo sapiens, UniProt Q01543 1-452); details: protein: recombinant; tags: N-terminal GST; dsDNA, one strand shown
T1 sequence: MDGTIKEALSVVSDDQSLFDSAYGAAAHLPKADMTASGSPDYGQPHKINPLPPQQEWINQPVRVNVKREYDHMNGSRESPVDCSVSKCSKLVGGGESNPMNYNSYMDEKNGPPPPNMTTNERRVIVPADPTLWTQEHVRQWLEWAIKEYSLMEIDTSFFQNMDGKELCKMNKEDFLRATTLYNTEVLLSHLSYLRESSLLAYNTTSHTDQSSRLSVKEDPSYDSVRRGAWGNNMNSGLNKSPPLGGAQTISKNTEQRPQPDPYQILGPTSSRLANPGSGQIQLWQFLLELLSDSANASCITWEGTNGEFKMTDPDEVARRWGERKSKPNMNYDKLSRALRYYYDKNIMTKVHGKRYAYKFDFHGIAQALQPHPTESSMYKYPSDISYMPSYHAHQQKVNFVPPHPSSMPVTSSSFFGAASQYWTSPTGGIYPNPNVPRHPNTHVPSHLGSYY
In short: (§1)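 Binding signal is given per hexamer as its read frequency for a factor divided by its frequency in the tag-only sample. GST-fused human transcription factors were expressed in yeast, captured on glutathione beads, barcoded with DNA and pooled with that sample, then incubated with 200 nmole of a 16-mer random double-stranded DNA library in Tris/NaCl/DTT/glycerol buffer for 30 min at room temperature. The pools were then washed, crosslinked, proximity-ligated, amplified by PCR and sequenced on an Illumina NextSeq500.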

ELK1 = molecular target: T2, ELK1 (Homo sapiens, UniProt P19419 1-428); details: protein: recombinant; tags: N-terminal GST; dsDNA, one strand shown
T2 sequence: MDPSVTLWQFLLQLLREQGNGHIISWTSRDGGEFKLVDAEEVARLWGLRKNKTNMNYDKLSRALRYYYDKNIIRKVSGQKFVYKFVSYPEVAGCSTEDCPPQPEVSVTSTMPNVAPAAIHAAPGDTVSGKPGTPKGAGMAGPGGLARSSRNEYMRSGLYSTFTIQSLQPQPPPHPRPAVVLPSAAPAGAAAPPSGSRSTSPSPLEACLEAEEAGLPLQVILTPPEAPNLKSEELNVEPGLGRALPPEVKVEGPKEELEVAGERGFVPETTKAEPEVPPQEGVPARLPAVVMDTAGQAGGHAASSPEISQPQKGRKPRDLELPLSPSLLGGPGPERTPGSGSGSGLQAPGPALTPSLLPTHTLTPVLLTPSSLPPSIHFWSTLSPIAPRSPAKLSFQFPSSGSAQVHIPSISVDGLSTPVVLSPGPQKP
In short: as §1

GABPA = molecular target: T3, GABPA (Homo sapiens, UniProt Q06546 1-454); details: protein: recombinant; tags: N-terminal GST; dsDNA, one strand shown
T3 sequence: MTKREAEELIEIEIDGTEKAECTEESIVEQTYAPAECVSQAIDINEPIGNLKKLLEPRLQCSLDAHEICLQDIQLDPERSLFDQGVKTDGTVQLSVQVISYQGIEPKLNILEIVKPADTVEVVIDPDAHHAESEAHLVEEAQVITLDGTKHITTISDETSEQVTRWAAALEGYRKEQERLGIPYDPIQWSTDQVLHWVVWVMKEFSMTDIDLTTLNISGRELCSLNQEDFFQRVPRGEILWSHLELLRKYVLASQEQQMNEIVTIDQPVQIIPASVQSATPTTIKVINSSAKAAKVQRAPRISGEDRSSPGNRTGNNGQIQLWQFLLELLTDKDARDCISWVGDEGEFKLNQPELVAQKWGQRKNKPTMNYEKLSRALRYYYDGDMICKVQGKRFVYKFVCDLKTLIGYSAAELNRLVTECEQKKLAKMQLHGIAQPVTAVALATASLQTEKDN
In short: as §1

ERG = molecular target: T4, ERG (Homo sapiens, UniProt P11308 1-479); details: protein: recombinant; tags: N-terminal GST; dsDNA, one strand shown
T4 sequence: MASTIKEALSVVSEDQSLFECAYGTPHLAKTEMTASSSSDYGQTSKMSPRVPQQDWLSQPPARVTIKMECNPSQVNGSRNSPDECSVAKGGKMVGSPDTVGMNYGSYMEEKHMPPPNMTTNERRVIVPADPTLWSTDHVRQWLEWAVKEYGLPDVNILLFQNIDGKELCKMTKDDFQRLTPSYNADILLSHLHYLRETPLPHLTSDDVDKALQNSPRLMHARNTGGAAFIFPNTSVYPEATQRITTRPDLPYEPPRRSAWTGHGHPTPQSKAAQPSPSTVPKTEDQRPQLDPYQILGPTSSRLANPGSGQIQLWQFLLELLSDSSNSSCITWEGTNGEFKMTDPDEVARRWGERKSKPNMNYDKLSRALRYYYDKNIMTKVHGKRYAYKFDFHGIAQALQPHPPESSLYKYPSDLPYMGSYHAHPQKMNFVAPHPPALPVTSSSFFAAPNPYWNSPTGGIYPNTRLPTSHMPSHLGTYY
In short: as §1

ELF1 = ELF1 (Homo sapiens, UniProt P32519 1-619); details: protein: recombinant; tags: N-terminal GST; dsDNA, one strand shown
Sequence of ELF1 (P32519 whole entry): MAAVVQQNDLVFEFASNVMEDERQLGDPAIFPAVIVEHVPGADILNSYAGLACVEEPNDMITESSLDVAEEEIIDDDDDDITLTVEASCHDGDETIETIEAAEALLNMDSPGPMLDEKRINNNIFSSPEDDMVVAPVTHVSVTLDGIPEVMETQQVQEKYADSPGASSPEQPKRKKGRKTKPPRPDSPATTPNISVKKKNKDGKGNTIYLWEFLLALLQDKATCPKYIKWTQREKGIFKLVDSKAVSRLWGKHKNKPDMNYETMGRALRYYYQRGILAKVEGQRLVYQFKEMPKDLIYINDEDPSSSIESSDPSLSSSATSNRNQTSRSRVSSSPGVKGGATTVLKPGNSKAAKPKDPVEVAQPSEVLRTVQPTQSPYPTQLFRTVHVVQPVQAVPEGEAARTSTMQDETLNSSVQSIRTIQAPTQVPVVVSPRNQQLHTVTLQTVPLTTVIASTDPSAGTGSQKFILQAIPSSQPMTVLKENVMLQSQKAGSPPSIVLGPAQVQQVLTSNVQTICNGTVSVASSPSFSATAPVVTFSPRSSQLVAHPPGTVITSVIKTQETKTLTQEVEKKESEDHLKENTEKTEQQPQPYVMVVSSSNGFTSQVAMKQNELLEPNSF
In short: as §1

EHF = molecular target: T5, EHF (Homo sapiens, UniProt Q9NZC4 1-300); details: protein: recombinant; tags: N-terminal GST; dsDNA, one strand shown
T5 sequence: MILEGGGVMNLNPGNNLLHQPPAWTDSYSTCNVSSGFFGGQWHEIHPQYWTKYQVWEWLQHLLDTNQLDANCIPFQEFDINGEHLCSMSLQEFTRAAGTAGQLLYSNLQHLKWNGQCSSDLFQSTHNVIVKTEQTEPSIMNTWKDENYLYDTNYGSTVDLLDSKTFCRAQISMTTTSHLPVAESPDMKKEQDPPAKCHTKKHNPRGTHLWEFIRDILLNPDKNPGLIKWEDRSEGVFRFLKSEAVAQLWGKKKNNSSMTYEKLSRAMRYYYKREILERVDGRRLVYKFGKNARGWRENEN
In short: as §1

SPI1 = SPI1 (Homo sapiens, UniProt P17947 1-270); details: protein: recombinant; tags: N-terminal GST; dsDNA, one strand shown
In short: as §1

SPIB = SPIB (Homo sapiens, UniProt Q01892 1-262); details: protein: recombinant; tags: N-terminal GST; dsDNA, one strand shown
Sequence of SPIB (Q01892 whole entry): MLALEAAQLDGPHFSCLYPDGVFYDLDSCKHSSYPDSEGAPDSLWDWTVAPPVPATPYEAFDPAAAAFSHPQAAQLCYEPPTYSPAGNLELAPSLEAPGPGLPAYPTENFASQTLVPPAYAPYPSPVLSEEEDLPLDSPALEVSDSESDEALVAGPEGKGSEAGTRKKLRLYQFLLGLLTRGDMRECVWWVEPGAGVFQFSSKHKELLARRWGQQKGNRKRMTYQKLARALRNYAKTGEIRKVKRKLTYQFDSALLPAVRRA
In short: as §1

ELK3 = molecular target: T6, ELK3 (Homo sapiens, UniProt P41970 1-407); details: protein: recombinant; tags: N-terminal GST; dsDNA, one strand shown
T6 sequence: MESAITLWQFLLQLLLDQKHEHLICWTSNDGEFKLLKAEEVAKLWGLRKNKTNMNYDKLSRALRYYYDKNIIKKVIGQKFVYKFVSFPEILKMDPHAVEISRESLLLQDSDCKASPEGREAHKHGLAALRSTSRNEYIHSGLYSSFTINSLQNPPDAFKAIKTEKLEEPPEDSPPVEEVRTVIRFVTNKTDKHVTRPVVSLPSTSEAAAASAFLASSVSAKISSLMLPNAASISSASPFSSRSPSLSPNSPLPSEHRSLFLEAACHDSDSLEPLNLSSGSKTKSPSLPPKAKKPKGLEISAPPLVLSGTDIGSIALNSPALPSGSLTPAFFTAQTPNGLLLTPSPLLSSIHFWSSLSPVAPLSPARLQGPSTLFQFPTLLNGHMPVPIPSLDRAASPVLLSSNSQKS
In short: as §1

FEV = molecular target: T7, FEV (Homo sapiens, UniProt Q99581 1-238); details: protein: recombinant; tags: N-terminal GST; dsDNA, one strand shown
T7 sequence: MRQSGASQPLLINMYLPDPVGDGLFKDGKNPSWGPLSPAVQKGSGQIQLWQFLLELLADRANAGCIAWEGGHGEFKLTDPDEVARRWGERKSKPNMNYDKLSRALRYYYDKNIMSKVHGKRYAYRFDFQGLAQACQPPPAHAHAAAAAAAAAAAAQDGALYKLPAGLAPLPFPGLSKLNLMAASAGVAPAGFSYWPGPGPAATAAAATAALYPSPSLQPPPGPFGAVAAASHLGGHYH
In short: as §1

ETV5 = ETV5 (Homo sapiens, UniProt P41161 1-510); details: protein: recombinant; tags: N-terminal GST; dsDNA, one strand shown
Sequence of ETV5 (P41161 whole entry): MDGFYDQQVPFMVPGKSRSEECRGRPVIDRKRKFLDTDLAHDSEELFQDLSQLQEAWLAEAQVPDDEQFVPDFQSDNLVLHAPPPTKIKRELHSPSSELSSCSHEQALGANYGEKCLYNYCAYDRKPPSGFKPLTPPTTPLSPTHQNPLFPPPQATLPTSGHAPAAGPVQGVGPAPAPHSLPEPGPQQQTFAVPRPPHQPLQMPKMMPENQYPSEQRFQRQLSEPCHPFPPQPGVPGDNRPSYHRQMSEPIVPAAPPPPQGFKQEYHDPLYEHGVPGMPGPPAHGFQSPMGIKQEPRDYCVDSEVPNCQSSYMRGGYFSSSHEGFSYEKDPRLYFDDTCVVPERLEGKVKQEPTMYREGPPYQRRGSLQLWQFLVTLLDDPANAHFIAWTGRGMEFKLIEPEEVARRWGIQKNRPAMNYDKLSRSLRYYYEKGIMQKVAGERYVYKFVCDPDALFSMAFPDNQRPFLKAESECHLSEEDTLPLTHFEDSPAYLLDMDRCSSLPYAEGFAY
In short: as §1

HSF1 = HSF1 (Homo sapiens, UniProt Q00613 1-529); details: protein: recombinant; tags: N-terminal GST; chain copies: 3; dsDNA, one strand shown
Sequence of HSF1 (Q00613 whole entry): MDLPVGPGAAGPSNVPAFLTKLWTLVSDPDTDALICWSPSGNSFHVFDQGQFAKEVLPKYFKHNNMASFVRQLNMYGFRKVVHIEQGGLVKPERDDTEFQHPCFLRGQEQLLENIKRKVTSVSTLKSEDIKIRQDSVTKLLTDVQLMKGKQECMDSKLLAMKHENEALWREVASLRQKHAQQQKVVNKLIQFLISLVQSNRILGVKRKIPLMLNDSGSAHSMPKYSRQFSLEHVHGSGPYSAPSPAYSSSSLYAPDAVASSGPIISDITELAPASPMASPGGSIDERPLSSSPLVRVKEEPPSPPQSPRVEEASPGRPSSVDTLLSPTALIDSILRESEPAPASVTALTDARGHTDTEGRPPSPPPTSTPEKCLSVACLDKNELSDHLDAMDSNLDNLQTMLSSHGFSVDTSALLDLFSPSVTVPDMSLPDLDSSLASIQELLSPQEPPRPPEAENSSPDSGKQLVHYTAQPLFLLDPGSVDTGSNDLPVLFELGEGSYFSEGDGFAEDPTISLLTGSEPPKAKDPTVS
In short: as §1

SPIC = molecular target: T8, SPIC (Homo sapiens, UniProt Q8N5J4 1-248); details: protein: recombinant; tags: N-terminal GST; dsDNA, one strand shown
T8 sequence: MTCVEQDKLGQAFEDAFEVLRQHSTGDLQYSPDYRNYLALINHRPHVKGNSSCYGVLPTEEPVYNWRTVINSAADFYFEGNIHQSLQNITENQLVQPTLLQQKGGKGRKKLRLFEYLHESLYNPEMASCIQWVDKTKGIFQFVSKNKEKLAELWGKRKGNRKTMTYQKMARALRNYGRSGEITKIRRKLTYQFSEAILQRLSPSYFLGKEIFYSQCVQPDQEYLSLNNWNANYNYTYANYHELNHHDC
In short: as §1

ELF4 = ELF4 (Homo sapiens, UniProt Q99607 1-663); details: protein: recombinant; tags: N-terminal GST; dsDNA, one strand shown
Sequence of ELF4 (Q99607 whole entry): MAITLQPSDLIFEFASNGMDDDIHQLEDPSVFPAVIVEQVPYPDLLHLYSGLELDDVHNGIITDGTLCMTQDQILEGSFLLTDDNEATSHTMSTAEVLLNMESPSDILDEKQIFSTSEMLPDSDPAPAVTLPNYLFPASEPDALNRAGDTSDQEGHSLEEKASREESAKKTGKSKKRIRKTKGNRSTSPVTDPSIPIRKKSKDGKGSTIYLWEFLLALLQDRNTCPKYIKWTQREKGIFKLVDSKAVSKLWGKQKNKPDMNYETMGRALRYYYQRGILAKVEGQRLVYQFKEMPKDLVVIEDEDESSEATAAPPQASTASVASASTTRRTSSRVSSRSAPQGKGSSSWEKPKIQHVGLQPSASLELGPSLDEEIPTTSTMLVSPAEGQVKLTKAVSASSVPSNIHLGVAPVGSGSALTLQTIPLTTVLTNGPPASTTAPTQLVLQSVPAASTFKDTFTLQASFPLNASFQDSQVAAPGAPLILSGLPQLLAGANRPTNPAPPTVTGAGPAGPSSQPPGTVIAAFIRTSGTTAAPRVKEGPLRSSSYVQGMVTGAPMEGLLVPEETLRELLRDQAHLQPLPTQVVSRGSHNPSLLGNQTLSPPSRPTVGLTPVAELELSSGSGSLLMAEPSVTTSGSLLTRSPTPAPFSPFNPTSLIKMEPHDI
In short: as §1

ELK4 = molecular target: T9, ELK4 (Homo sapiens, UniProt P28324-2 1-405); details: protein: recombinant; tags: N-terminal GST; dsDNA, one strand shown
T9 sequence: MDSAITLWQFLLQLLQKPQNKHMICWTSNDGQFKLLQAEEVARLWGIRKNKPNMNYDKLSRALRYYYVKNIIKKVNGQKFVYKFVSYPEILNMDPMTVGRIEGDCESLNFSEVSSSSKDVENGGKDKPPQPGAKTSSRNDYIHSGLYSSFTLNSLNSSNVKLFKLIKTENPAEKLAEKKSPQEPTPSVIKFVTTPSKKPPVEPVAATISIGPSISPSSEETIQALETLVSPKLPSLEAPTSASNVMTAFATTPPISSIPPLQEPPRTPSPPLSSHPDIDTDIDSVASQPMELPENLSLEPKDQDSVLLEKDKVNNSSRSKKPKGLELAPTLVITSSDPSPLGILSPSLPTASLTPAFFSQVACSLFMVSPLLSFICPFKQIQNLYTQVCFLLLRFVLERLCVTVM
In short: as §1

ETV2 = molecular target: T10, ETV2 (Homo sapiens, UniProt O00321 1-342); details: protein: recombinant; tags: N-terminal GST; dsDNA, one strand shown
T10 sequence: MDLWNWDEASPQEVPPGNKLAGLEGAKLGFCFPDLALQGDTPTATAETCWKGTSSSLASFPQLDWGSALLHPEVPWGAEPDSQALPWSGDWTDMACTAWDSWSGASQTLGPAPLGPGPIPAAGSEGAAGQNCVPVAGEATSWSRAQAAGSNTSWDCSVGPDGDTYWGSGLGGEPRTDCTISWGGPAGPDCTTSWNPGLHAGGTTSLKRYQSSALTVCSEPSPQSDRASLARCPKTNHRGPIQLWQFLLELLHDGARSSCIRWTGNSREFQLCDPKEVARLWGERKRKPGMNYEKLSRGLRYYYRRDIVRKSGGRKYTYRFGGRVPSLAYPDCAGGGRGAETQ
In short: as §1

ELF3 = molecular target: T11, ELF3 (Homo sapiens, UniProt P78545 1-371); details: protein: recombinant; tags: N-terminal GST; dsDNA, one strand shown
T11 sequence: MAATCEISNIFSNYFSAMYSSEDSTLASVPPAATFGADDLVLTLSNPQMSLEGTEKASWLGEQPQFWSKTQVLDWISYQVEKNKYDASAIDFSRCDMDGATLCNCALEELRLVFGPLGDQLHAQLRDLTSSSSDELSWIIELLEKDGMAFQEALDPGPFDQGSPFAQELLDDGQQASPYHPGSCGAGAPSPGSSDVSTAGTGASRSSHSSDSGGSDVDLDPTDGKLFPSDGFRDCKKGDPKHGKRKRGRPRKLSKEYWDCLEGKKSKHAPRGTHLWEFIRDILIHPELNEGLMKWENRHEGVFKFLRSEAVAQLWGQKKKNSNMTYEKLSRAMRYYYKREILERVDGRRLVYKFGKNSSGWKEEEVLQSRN
In short: as §1

CRX = CRX (Homo sapiens, UniProt O43186 1-299); details: protein: recombinant; tags: N-terminal GST; dsDNA, one strand shown
Sequence of CRX (O43186 whole entry): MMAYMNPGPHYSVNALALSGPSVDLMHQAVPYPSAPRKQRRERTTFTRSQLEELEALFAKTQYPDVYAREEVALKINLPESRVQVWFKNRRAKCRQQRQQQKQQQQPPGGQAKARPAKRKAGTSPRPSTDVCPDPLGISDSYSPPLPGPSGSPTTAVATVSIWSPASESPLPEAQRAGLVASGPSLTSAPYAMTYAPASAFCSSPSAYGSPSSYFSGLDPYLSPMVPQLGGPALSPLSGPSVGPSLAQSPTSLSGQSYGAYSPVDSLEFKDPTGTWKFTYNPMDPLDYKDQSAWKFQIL
In short: as §1

ETV1 = ETV1 (Homo sapiens, UniProt P50549 1-477); details: protein: recombinant; tags: N-terminal GST; dsDNA, one strand shown
Sequence of ETV1 (P50549 whole entry): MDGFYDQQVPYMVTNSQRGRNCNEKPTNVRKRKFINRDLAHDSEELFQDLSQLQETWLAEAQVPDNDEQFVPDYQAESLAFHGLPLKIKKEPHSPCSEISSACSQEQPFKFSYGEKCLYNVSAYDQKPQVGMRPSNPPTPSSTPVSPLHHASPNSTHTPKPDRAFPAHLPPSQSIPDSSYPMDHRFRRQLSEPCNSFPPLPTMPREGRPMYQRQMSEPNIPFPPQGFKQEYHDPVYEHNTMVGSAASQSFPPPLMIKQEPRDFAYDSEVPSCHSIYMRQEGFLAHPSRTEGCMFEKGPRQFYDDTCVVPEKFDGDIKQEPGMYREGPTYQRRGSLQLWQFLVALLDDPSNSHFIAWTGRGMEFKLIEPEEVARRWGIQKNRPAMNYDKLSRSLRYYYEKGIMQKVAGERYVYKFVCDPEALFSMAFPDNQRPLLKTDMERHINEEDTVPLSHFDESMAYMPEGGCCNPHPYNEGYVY
In short: as §1

Sequence: TTTACT
- binding signal (FLI1): 1.41 fold enrichment (6-mer frequency, TF over GST control)
- binding signal (ELK1): 1.56 fold enrichment (6-mer frequency, TF over GST control)
- binding signal (GABPA): 1.53 fold enrichment (6-mer frequency, TF over GST control)
- binding signal (ERG): 1.43 fold enrichment (6-mer frequency, TF over GST control)
- binding signal (ELF1): 1.43 fold enrichment (6-mer frequency, TF over GST control)
- binding signal (EHF): 1.51 fold enrichment (6-mer frequency, TF over GST control)
- binding signal (SPI1): 1.46 fold enrichment (6-mer frequency, TF over GST control)
- binding signal (SPIB): 1.37 fold enrichment (6-mer frequency, TF over GST control)
- binding signal (ELK3): 1.41 fold enrichment (6-mer frequency, TF over GST control)
- binding signal (FEV): 1.41 fold enrichment (6-mer frequency, TF over GST control)
- binding signal (ETV5): 1.44 fold enrichment (6-mer frequency, TF over GST control)
- binding signal (HSF1): 1.69 fold enrichment (6-mer frequency, TF over GST control)
- binding signal (SPIC): 1.44 fold enrichment (6-mer frequency, TF over GST control)
- binding signal (ELF4): 1.5 fold enrichment (6-mer frequency, TF over GST control)
- binding signal (ELK4): 1.66 fold enrichment (6-mer frequency, TF over GST control)
- binding signal (ETV2): 1.29 fold enrichment (6-mer frequency, TF over GST control)
- binding signal (ELF3): 1.65 fold enrichment (6-mer frequency, TF over GST control)
- binding signal (CRX): 1.95 fold enrichment (6-mer frequency, TF over GST control)
- binding signal (ETV1): 1.48 fold enrichment (6-mer frequency, TF over GST control)

Reference: article PMC7862700, “An all-to-all approach to the identification of sequence-specific readers for epigenetic DNA modifications on cytosine”
